PolyA inh = yeast polyadenylation inhibition; activity score, % at 12 µM; S. cerevisiae SKY197-pL101 polyadenylation reporter, beta-gal luminescence; efflux-impaired pdr1/pdr3 knockout yeast; score 100 = 6 SD above DMSO; hit rate 0.02% among 300,000;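 active = lowest replicate activity score at least 50, where 100 means six control SD above control mean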;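 also: yeast exposed to compound for 9 h at 30 °C; higher score means more reporter readthrough which indicates perturbed polyadenylation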
Calb FLC = affects C. albicans growth with fluconazole. growth inhibition, % (test concentration not listed). hit rate 0.57% among 300,000. AID 1979. C. albicans CaCi-2 (fluconazole-resistant clinical isolate) + fluconazole, Alamar Blue growth, 48 h;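 active = growth inhibition above about 58% in most replicates, limit read from the data, passing the limit was not always enough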;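 also: all wells also contain fluconazole at 8 µg/ml as a sub-toxic cotreatment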
Platelet DG rel = modulates dense granule release in human platelets. human platelet-rich plasma, SFLLRN dense granule ATP release, luminescence. inhibition, %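 (compounds screened at 7.5 µM in platelet-rich plasma)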. hit rate 0.22% among 300,000. AID 1663;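 active = mean replicate score, as percent of positive control, at or above 50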
CR mimetic SO = yeast age-related superoxide inhibition as caloric restriction mimetic; superoxide response (% of plate mean), % at 10 µM; S. cerevisiae aged cells, superoxide DHE fluorescence; stronger effect = lower value; hit rate 0.18% among 330,000; AID 2690;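 active = superoxide response under a set limit, about three screen SD below normal, cut at about 65% in these data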;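 also: yeast aged for seven days with compound at 30 °C before DHE staining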
SKKanGAS inh = SKKanGAS growth inhibition; S. pyogenes SKKanGAS, kanamycin growth, BacTiter-Glo, 6 h; inhibition, % at 7.5 µM; hit rate 1.3% among 300,000; AID 1662;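 active = mean replicate score, as percent of positive control median, at least 50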;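 also: strain carries kanamycin resistance gene driven by streptokinase promoter and grows in 40 µg/ml kanamycin; loss of luminescence reflects streptokinase promoter inhibition or plain growth inhibition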
Of the large screens only hits and unclear results are named; the others gave an inactive call. This is a sample that favours compounds with a hit; in the whole collection about 2% have one here.

COc1ccc(C(=O)Nc2cccc(-c3ccc(N4CCOCC4)nn3)c2)cc1	SKKanGAS inh 52
Cc1c(CCC(=O)O)c(=O)oc2c(C)c(OCc3cc4c(cc3Cl)OCO4)ccc12	SKKanGAS inh 67.2
CC1(C)CC(=O)C2=C(C1)N(c1cccc(Cl)c1)C(=O)NC2(C(F)(F)F)C(F)(F)F	none
COc1ccc(OC)c(C(C(=O)NC2CCCCC2)N(Cc2ccco2)C(=O)c2ccccn2)c1 (stereo unspecified)	none
Oc1ccc(Cl)cc1-c1cc(-c2ccccc2)n[nH]1	SKKanGAS inh 55
CCOC(=O)c1sc(=NC(=O)c2ccco2)n(C)c1C	Calb FLC 106 (no result: PolyA inh, Platelet DG rel, SKKanGAS inh)
CN=c1scc(-c2ccccc2F)n1/N=C/c1ccc[nH]1	none
CCCCCCCCCCCC(=O)c1c(O)cccc1O	SKKanGAS inh 103
CCN(c1ccccc1)S(=O)(=O)c1ccc(OC)c(NC(=O)CCc2nc3ccccc3c(=O)[nH]2)c1	none
COc1ccc(C(=O)Nc2cccnc2)cc1	none
O=C(CCN1C(=O)C2CCCCC2C1=O)Nc1nc(-c2ccccc2)cs1 (stereo unspecified)	none
Cc1cn(-c2cc(C(=O)Nc3ccc(C)c(NC(=O)C(=O)c4c[nH]c5ccccc45)c3)cc(C(F)(F)F)c2)cn1	SKKanGAS inh 68
C/C(=N\N=C(/N)SC1CC(=O)N(c2ccc(Br)cc2)C1=O)c1cccs1 (stereo unspecified)	SKKanGAS inh 98
Cn1c(=O)c2c(SCC(=O)N3CCOCC3)nc(-c3ccccc3F)nc2n(C)c1=O	SKKanGAS inh 60.6
CCCc1ccc(-c2cc(C(=O)N/N=C/c3ccc([N+](=O)[O-])o3)c3ccccc3n2)cc1	SKKanGAS inh 96
Cc1ccc2c(c1)-n1c(nc3ccc(C)cc3c1=O)C(Cc1ccc(O)cc1)NC2=O (stereo unspecified)	none (no result: PolyA inh, Calb FLC, Platelet DG rel, SKKanGAS inh)
Cc1nc(N2CCC(C)CC2)c2c(C)c(C(=O)Nc3ccccc3C(F)(F)F)sc2n1	SKKanGAS inh 58
COc1cc2c(cc1OC)-c1cc(N3CCCCCC3)nc(=O)n1CC2	Platelet DG rel 54
Cc1cc(C(=O)OCC(=O)Nc2cccc(S(=O)(=O)N(C)C)c2)c2ccccc2n1	none
Cc1ccc(-c2nn(-c3ccccc3)cc2/C=N/O)cc1	SKKanGAS inh 58
O=C(CCNC(=O)c1ccc(Br)cc1)NCCCSc1ccccc1	none
Cc1cc(Nc2ccccc2)nc(NCc2ccccc2)n1	Calb FLC 97
COc1ccc(C(=O)NCCN2CCOCC2)c(OC)c1OC	Calb FLC 70.2
O=S(=O)(Cc1ccccc1)N1CCc2ccccc21	Calb FLC 100
COc1ccc(-c2cc(C(F)(F)F)nc(NCc3cccs3)n2)cc1	SKKanGAS inh 74
C[n+]1ccc(/C=N/Nc2nc(Cl)c(C#N)c(Cl)c2Cl)cc1	SKKanGAS inh 91
O=C(CNC(=O)c1ccc(Br)o1)NNC(=O)c1ccccc1F	none
COc1ccc(OCc2cc(=O)c3ccc4c(c3o2)C=CC(C)(C)O4)cc1OC	none (no result: PolyA inh, Calb FLC, Platelet DG rel, SKKanGAS inh)
COc1cc(/C=N/Nc2nc(C)cc(=O)[nH]2)ccc1OC(=O)c1cccnc1	none
Cc1cc(C(=O)NNC(=O)Nc2ccc(Cl)cc2)no1	none
Cc1ccc(/C=C2/Sc3ccccc3N(CC(=O)NCC3CCCO3)C2=O)cc1 (stereo unspecified)	none
Cc1c(Cc2ccccc2)c(=O)oc2c(O)c(O)ccc12	Calb FLC 108 (no result: CR mimetic SO)
Cc1cc(C(C)(C)C)cc(C)c1COC(=O)c1cccnc1	SKKanGAS inh 64
CCC(C(=O)OCC(=O)Nc1cccc(C(C)=O)c1)c1ccccc1 (stereo unspecified)	none
Cc1ccsc1C(=O)Nc1nc2ccccc2[nH]1	Platelet DG rel 100
CN(C(=O)COC(=O)c1cc(S(=O)(=O)N2CCOCC2)ccc1Cl)C1CCS(=O)(=O)C1 (stereo unspecified)	none
CCNC(=O)c1c(O)c2ccccc2[nH]c1=O	none
Cc1cccc[n+]1CCCCCCCCCC[n+]1ccccc1C	none
Cc1ccc(-c2nnc(Nc3ccc(CC(N)=O)cc3)c3ccccc23)cc1S(=O)(=O)NCCO	none
Cn1cc2cc([N+](=O)[O-])ccc2n1	none
COc1cc(/C=C2/C(=N)N3C(=NC2=O)SN=C3S(C)(=O)=O)ccc1OS(=O)(=O)c1ccc(C)cc1	none
C=C1SC(Nc2c(C)cc(C)cc2C)=NC12CCCCC2	none
Oc1c(C(c2cccs2)N2CCOCC2)sc2ncnn12 (stereo unspecified)	Platelet DG rel 55
COc1cc2c(cc1OC)-c1cc(Nc3ccc(C)cc3)nc(=O)n1CC2	Platelet DG rel 113
Cc1c(C(=O)O)sc2nc(-c3cccs3)cc(C(F)(F)F)c12	none

Source: PubChem
